Data from PubChem BioAssay (NCI).
Compounds without any hit were thinned out: in the full panel of roughly 83,000, 20% have a hit.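 Compound tested at a single concentration for 48 hours in 96-well plates; a percent growth value below 10 was scored as active.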 The source made the active and inactive calls.

tested on: HCT-15 colon; assay: NCI-60 one-dose screen, 48 h (100 = growth as untreated, 0 = no growth, -100 = all killed); conditions: 10 µM unless noted

| SMILES | growth |
| --- | --- |
| C=C1C(=O)O[C@H]2[C@H]1CC/C(COC(=O)NCCc1cccc(OC)c1)=C\CC[C@@]1(C)O[C@@H]21 | 5.34% (active) |
| COc1ccccc1OCC(=O)Nc1sc2c(c1C(N)=O)CCC2 | 83.1% (inactive) |
| CCc1c(C(=O)Nc2ccc3ccccc3c2)[nH]c(C)c1C(C)=O | 79.1% (inactive) |
| CCC(=O)Oc1ccc2c(c1)CC[C@@H]1[C@@H]2CC[C@]2(C)C[C@H](OC(=O)CC)C[C@@H]12 | 38.9% (inactive) |
| COC(=O)CCCCN=Cc1c(O)c(O)c(C(C)C)c2cc(C)c(-c3c(C)cc4c(C(C)C)c(O)c(O)c(C=NCCCCC(=O)OC)c4c3O)c(O)c12 | 11.1% (inactive) |
| COc1ccc2c(c1)C(C)Cc1c(N(C)C)ncnc1N2C (stereo not drawn) | 23.7% (inactive) |
| Cc1ccc(S(=O)(=O)OCC(=O)Nc2ccc(C(=O)O)c(O)c2)cc1 | 109% (inactive) |
| O=C(O)c1ccc(-n2cc(CNc3ccc(C(F)(F)F)cc3)c(-c3ccccc3)n2)cc1 | 84.3% (inactive) |
| Cc1cc(C(=O)CSc2nc3ccccc3c(=O)[nH]2)c(C)n1C | 104% (inactive) |
| CC/C=C\C[C@H](O)C/C=C1/C(=O)C(Cl)=C[C@@H]1C/C=C\CCCC(=O)OC | -61.5% (active) |
| CCSc1nnc(Nc2ccc(C(C)C)cc2)s1 | 48% (inactive) |
| Cc1ccc2nc(-c3c(N)n[nH]c3CCCO)[nH]c(=O)c2c1 | 106% (inactive) |
| COc1cc(C(=O)N2CCN(C(=O)c3ccco3)CC2)c(N)cc1OCc1ccccc1 | 101% (inactive) |
| O=C(Nc1cccc(Cl)c1)c1cc([N+](=O)[O-])ccc1O | 61.7% (inactive) |
| O=C(CNC(=O)c1cccc2ccccc12)Nc1ccccc1Oc1ccccc1 | 8.09% (active) |
| Nc1cccc2c1CN(C1CCC(=O)NC1=O)C2=O (stereo not drawn) | 105% (inactive) |
| Nc1ccc(S(=O)(=O)c2ccc(Cl)cc2)cc1 | 97.8% (inactive) |
| CNC(=O)c1cc(Oc2ccc3c(c2)sc2nc(-c4ccc(Cl)cc4)cn23)ccn1 | 83.6% (inactive) |
| Cc1cc(C)c2c(=O)[nH]c(SCC(=O)Nc3cccc(S(=O)(=O)N(C)C)c3)nc2n1 | 119% (inactive) |
| CSc1ccccc1C#C/C=C\C#Cc1ccccc1N1CCCC1=O | 37.6% (inactive) |

| SMILES | growth |
| --- | --- |
| O=S(=O)(NCCCNc1cc(-c2cn(-c3ccccc3)nc2-c2cccc(O)c2)ccn1)c1ccc(Cl)cc1 | -5.43% (active) |
| CC(=O)Oc1cccc(OC(C)=O)c1OC(C)=O | 101% (inactive) |
| C=C1C(=O)O[C@H]2[C@H]1CC/C(COC(=O)NCCc1ccc(Br)cc1)=C\CC[C@@]1(C)O[C@@H]21 | 1.58% (active) |
| O=S=Nc1ccc([N+](=O)[O-])cc1 | 85.2% (inactive) |
| COc1ccc(N=C2NN=C(c3ccc(F)cc3)CS2)cc1OC | 96.5% (inactive) |
| NC(C(=O)O)C(O)c1ccc(OCc2ccccc2)c(OCc2ccccc2)c1 (stereo not drawn) | 97.6% (inactive) |
| CC/C=C\C[C@H]1C/C=C2/C(=O)C(Cl)=C[C@@H]2C/C=C\CCCC(=O)O1 | -90.8% (active) |
| Cc1sc2nc(CSc3nnc(-c4ccco4)o3)[nH]c(=O)c2c1C | 90.7% (inactive) |
| O=S(=O)(NCCCNc1cc(-c2cn(-c3ccccc3)nc2-c2cccc(O)c2)ccn1)c1cccc2ccccc12 | 1.39% (active) |
| CN(C)c1nc(N)c(N=O)c(N)n1 | 111% (inactive) |
| O=C1NC(Cc2c[nH]c3ccccc23)C(=O)N1Cc1ccc(Cl)cc1 (stereo not drawn) | 99.6% (inactive) |
| COC(=O)c1ccc(C)cc1 | 105% (inactive) |
| COC(=O)CCCCCN=Cc1c(O)c(O)c(C(C)C)c2cc(C)c(-c3c(C)cc4c(C(C)C)c(O)c(O)c(C=NCCCCCC(=O)OC)c4c3O)c(O)c12 | 17.2% (inactive) |
| O=S(=O)(NCCCNc1nccc(-c2c(-c3ccc(F)c(O)c3)nc3sccn23)n1)c1ccc(Cl)cc1 | 82.7% (inactive) |
| COc1ncc(-c2ccc3ncnc(Nc4cccc(Cl)c4)c3c2)cc1N(S(C)(=O)=O)S(C)(=O)=O | 54.9% (inactive) |
| CC(Br)C(O)c1cc2c(cc1Br)OCO2 (stereo not drawn) | 102% (inactive) |
| O=S(=O)(NCCCNc1cc(-c2cn(-c3ccccc3)nc2-c2cccc(O)c2)ccn1)c1ccc(Br)cc1 | -18.7% (active) |
| COc1ccc2c(c1)NC(=O)CN2c1nc(C)nc2ccccc12 | 9.21% (active) |
| NC(=O)c1c(NC(=O)c2ccc3c(c2)OCO3)sc2c1CCC(=O)C2 | -40.5% (active) |

tested on: HT29 colon; assay: as above; conditions: 10 µM unless noted

| SMILES | growth |
| --- | --- |
| C=C1C(=O)O[C@H]2[C@H]1CC/C(COC(=O)NCCc1cccc(OC)c1)=C\CC[C@@]1(C)O[C@@H]21 | 1.86% (active) |
| COc1ccccc1OCC(=O)Nc1sc2c(c1C(N)=O)CCC2 | 74.1% (inactive) |
| CCc1c(C(=O)Nc2ccc3ccccc3c2)[nH]c(C)c1C(C)=O | 93.7% (inactive) |
| CCC(=O)Oc1ccc2c(c1)CC[C@@H]1[C@@H]2CC[C@]2(C)C[C@H](OC(=O)CC)C[C@@H]12 | 110% (inactive) |
| COC(=O)CCCCN=Cc1c(O)c(O)c(C(C)C)c2cc(C)c(-c3c(C)cc4c(C(C)C)c(O)c(O)c(C=NCCCCC(=O)OC)c4c3O)c(O)c12 | 4.56% (active) |
| COc1ccc2c(c1)C(C)Cc1c(N(C)C)ncnc1N2C (stereo not drawn) | 11.6% (inactive) |
| Cc1ccc(S(=O)(=O)OCC(=O)Nc2ccc(C(=O)O)c(O)c2)cc1 | 98.6% (inactive) |
| O=C(O)c1ccc(-n2cc(CNc3ccc(C(F)(F)F)cc3)c(-c3ccccc3)n2)cc1 | 114% (inactive) |
| Cc1cc(C(=O)CSc2nc3ccccc3c(=O)[nH]2)c(C)n1C | 96.6% (inactive) |
| CC/C=C\C[C@H](O)C/C=C1/C(=O)C(Cl)=C[C@@H]1C/C=C\CCCC(=O)OC | -76.7% (active) |
| CCSc1nnc(Nc2ccc(C(C)C)cc2)s1 | 28.9% (inactive) |
| Cc1ccc2nc(-c3c(N)n[nH]c3CCCO)[nH]c(=O)c2c1 | 104% (inactive) |
| COc1cc(C(=O)N2CCN(C(=O)c3ccco3)CC2)c(N)cc1OCc1ccccc1 | 107% (inactive) |
| O=C(Nc1cccc(Cl)c1)c1cc([N+](=O)[O-])ccc1O | 49.8% (inactive) |
| O=C(CNC(=O)c1cccc2ccccc12)Nc1ccccc1Oc1ccccc1 | 1.97% (active) |
| Nc1cccc2c1CN(C1CCC(=O)NC1=O)C2=O (stereo not drawn) | 101% (inactive) |
| Nc1ccc(S(=O)(=O)c2ccc(Cl)cc2)cc1 | 98.1% (inactive) |
| CNC(=O)c1cc(Oc2ccc3c(c2)sc2nc(-c4ccc(Cl)cc4)cn23)ccn1 | 105% (inactive) |
| Cc1cc(C)c2c(=O)[nH]c(SCC(=O)Nc3cccc(S(=O)(=O)N(C)C)c3)nc2n1 | 104% (inactive) |
| CSc1ccccc1C#C/C=C\C#Cc1ccccc1N1CCCC1=O | 24.1% (inactive) |

| SMILES | growth |
| --- | --- |
| O=S(=O)(NCCCNc1cc(-c2cn(-c3ccccc3)nc2-c2cccc(O)c2)ccn1)c1ccc(Cl)cc1 | -32.7% (active) |
| CC(=O)Oc1cccc(OC(C)=O)c1OC(C)=O | 110% (inactive) |
| C=C1C(=O)O[C@H]2[C@H]1CC/C(COC(=O)NCCc1ccc(Br)cc1)=C\CC[C@@]1(C)O[C@@H]21 | -46.7% (active) |
| O=S=Nc1ccc([N+](=O)[O-])cc1 | 94.1% (inactive) |
| COc1ccc(N=C2NN=C(c3ccc(F)cc3)CS2)cc1OC | 100% (inactive) |
| NC(C(=O)O)C(O)c1ccc(OCc2ccccc2)c(OCc2ccccc2)c1 (stereo not drawn) | 97.3% (inactive) |
| CC/C=C\C[C@H]1C/C=C2/C(=O)C(Cl)=C[C@@H]2C/C=C\CCCC(=O)O1 | -55.6% (active) |
| Cc1sc2nc(CSc3nnc(-c4ccco4)o3)[nH]c(=O)c2c1C | 118% (inactive) |
| O=S(=O)(NCCCNc1cc(-c2cn(-c3ccccc3)nc2-c2cccc(O)c2)ccn1)c1cccc2ccccc12 | -9.29% (active) |
| CN(C)c1nc(N)c(N=O)c(N)n1 | 117% (inactive) |
| O=C1NC(Cc2c[nH]c3ccccc23)C(=O)N1Cc1ccc(Cl)cc1 (stereo not drawn) | 105% (inactive) |
| COC(=O)c1ccc(C)cc1 | 98.6% (inactive) |
| COC(=O)CCCCCN=Cc1c(O)c(O)c(C(C)C)c2cc(C)c(-c3c(C)cc4c(C(C)C)c(O)c(O)c(C=NCCCCCC(=O)OC)c4c3O)c(O)c12 | 4.21% (active) |
| O=S(=O)(NCCCNc1nccc(-c2c(-c3ccc(F)c(O)c3)nc3sccn23)n1)c1ccc(Cl)cc1 | 70.1% (inactive) |
| COc1ncc(-c2ccc3ncnc(Nc4cccc(Cl)c4)c3c2)cc1N(S(C)(=O)=O)S(C)(=O)=O | 53% (inactive) |
| CC(Br)C(O)c1cc2c(cc1Br)OCO2 (stereo not drawn) | 114% (inactive) |
| O=S(=O)(NCCCNc1cc(-c2cn(-c3ccccc3)nc2-c2cccc(O)c2)ccn1)c1ccc(Br)cc1 | -24.4% (active) |
| COc1ccc2c(c1)NC(=O)CN2c1nc(C)nc2ccccc12 | 3.4% (active) |
| NC(=O)c1c(NC(=O)c2ccc3c(c2)OCO3)sc2c1CCC(=O)C2 | -45.5% (active) |
